Values joined by “and” are separate entries in the source; they are usually repeats but may differ in a detail not shown here. Equal values may be shown once. Records with an inconclusive call do not appear. Values without a mark were called inactive. Active and inactive are the calls of the source. Calls follow the shape of the dose curve; as a rule, active = well fitted activation curve with a large enough effect; inconclusive = small, poorly fitted or top-dose-only effect; inactive = no such curve, though single readings can be large or run the other way.

This experiment can be described thus: Confirmation Concentration-Response Assay for Enhancers of SMN2 Splice Variant Expression for Probe SAR. Conditions: HEK293 SMN2 exon7 splicing luciferase reporter, luminescence; series mostly up to 46.1 µM; activation: at the top concentration. An excerpt: NIH Chemical Genomics Center [NCGC] NIH Molecular Libraries Probe Production centers Network [MLPCN] MLPCN Grant: R03 MH084179-01 Assay Submitter (PI): Elliot Androphy NCGC Assay Overview: Spinal muscular atrophy (SMA) is caused by insufficient levels of the survival motor neuron protein SMN. The SMN locus on chromosome 5q13 contains two inverted copies of SMN called SMN1 and SMN2 which are 99% identical at the amino acid level. SMN1 is a fully functional protein and SMN2 skips exon 7 90% of the time. Skipping of exon 7 produces non-functional protein product. 10% of the SMN2 protein includes exon 7 and is fully functional. In the SMA disease state, mutations in the SMN1 locus are the cause of the disease state. Because only 10% of SMN2 is of the fully functional form, it is not sufficient to overcome the deficiency produced by the loss of the SMN1 product. A therapy that either increase the amount of SMN2 product made or to increase the inclusion of exon 7 has been proposed for the treatment of SMA. We have designed an assay to identify small molecules that can increase the amount of functional SMN2 product by appending a luciferase reporter gene after the native SMN2 gene, such that inclusion of exon 7 in the expressed product places the luciferase sequence in frame, thus generating functional luciferase enzyme.
NCGC Assay Protocol Summary: This screen utilizes a luciferase reporter gene assay, combining the promoter with the major portion of the native SMN2 cDNA (exons 1 -7, intron 8 , exon 8 fused to luciferase) stably expressed in HEK293 cells. Compounds that increase luciferase signal presumably enhance expression of the functional SMN2 splice variant. Passaging media contained DMEM w/ glutamax (+phenol red) 10% FCS, 1x pen/strep, 200 ug/ml hygro, 1x sodium pyruvate. Assay media contained DMEM w/ glutamax (-phenol red) 10% FCS, 1x pen strep, 1x pyruvate Sequence, Parameter, Value, Description (1) Cells, 5 uL, 2000 cells/well, 1536 TC treated White solid bottom plate (2) Time, 10-12 hours, 37C 5% CO2 (3) Compound, 23 nl, MLSMR Library (4) Control Compound, 23 nL, Sodium butyrate st 4.5mM (final) conc (5) Time, 30-36 hours, 37C 5% CO2 (6) Reagent, 3 ul, One Glo (TM) from Promega (7) Time, 5-15 minutes, Room temp (8) Detector, Viewlux: luminescent read, 60 second integration, high speed 2x binning Keywords: Spinal muscular atrophy, SMA, SMN2, high throughput screening, MLSMR, MLPCN, NIH Roadmap, qHTS and NCGC
In the case of `NC(=O)C1CCN(c2nc(-c3ccc4ccccc4c3)cs2)CC1`, the Potency is 4.87 µM (active).

For the compound `COc1ccc(-c2csc(N3CCC(C(N)=O)CC3)n2)cc1`, the Potency was 4.34 µM (active).

`NC(=O)C1CCN(c2nc(-c3ccccc3F)cs2)CC1`: the Potency is 1.37 µM (active).

In the case of `CN(C)c1cccc(-c2csc(N3CCC(C(N)=O)CC3)n2)c1`, the Potency is 0.688 µM (active). In the case of `CC(=O)c1cccc(-c2csc(N3CCC(C(N)=O)CC3)n2)c1`, the Potency was 3.87 µM (active). For `NC(=O)C1CCN(c2nc(-c3cccc(N)c3)cs2)CC1`, the “activation” value was -14.3%. On to `CS(=O)(=O)c1cccc(-c2csc(N3CCC(C(N)=O)CC3)n2)c1`, for which the “activation” value is 4.76%.

As to `CS(=O)(=O)c1ccccc1-c1csc(N2CCC(C(N)=O)CC2)n1`, the “activation” value was -23.8%. With `CN(C)c1ccccc1-c1csc(N2CCC(C(N)=O)CC2)n1`, the “activation” value is 19%. With `NC(=O)C1CCN(c2nc(-c3ccc(Br)cc3)cs2)CC1`, the Potency is 708 nM (active) and 772 nM (active). As for `CC(=O)c1ccc(-c2csc(N3CCC(C(N)=O)CC3)n2)cc1`, the Potency was 7.72 µM (active). Take `NC(=O)C1CCN(c2nc(-c3cccnc3)cs2)CC1`: the “activation” value was 0%. The same measure, in the same setting: next, `NC(=O)C1CCN(c2nc(-c3ccccc3C(F)(F)F)cs2)CC1`: -39.3%.

On to `NC(=O)C1CCN(c2nc(-c3ccc4occc(=O)c4c3)cs2)CC1`, for which the Potency was 7.72 µM (active). The same measure, in the same setting: in the case of `NC(=O)C1CCN(c2nc(-c3cccs3)cs2)CC1` it was 7.72 µM (active). In the case of `Cc1ccc(-c2csc(N3CCC(C(N)=O)CC3)n2)cc1`, the Potency is 0.772 µM (active).

Regarding `Cc1noc(C)c1-c1csc(N2CCC(C(N)=O)CC2)n1`, the “activation” value is 14.3%. The same measure, in the same setting: in the case of `NC(=O)C1CCN(c2nc(-c3ccccc3-c3ccccc3)cs2)CC1` it was 5%. `Cn1ccc2cc(-c3csc(N4CCC(C(N)=O)CC4)n3)ccc21`: the Potency is 4.34 µM (active). On the same count and under the same terms, next, `NC(=O)C1CCN(c2nc(-c3cc4ccccc4o3)cs2)CC1`: 8.67 µM (active); `NC(=O)C1CCN(c2nc(-c3ccc4c(c3)OCCO4)cs2)CC1`: 0.688 µM (active); `NC(=O)C1CCN(c2nc(-c3ccc(F)cc3)cs2)CC1`: 3.45 µM (active). As for `NC(=O)C1CCN(c2nc(-c3ccccc3Br)cs2)CC1`, the “activation” value was -21.4%.

The values are drawn from PubChem BioAssay AID2514 (National Center for Advancing Translational Sciences (NCATS), 2010).
